# Only a selection was taken, and the strongest signals are over-represented in it overall.
# B1: rAAL-H59Q (Agrocybe aegerita), Q6WY08 (protein)
# chain: MQGVNIYNISAGTSVDLAAPVTTGDIVTFFSSALNLNAGAGNPNNTTLNLFAENGAYLLQIAFRLQENVIIFNSRQPDGPWLVEQRVSDVANQFAGIDGKAMVTVFDHGDKYQVVINEKTVIQYTKQISGLTLSLSYNATEETSIFSTVVEAVTYTGLALEHHHHHH
# How the values were obtained:
# Experiment in all cases: glycan array binding signal (z-score within array); higher = stronger binding
# Settings in all cases: glycan notation: IUPAC condensed, linker removed; mutation: H59Q
# [1] = target: Fuc(a1-2)Gal(b1-3)[Fuc(a1-4)]GlcNAc(b1-2)Man(a1-3)[Fuc(a1-2)Gal(b1-3)[Fuc(a1-4)]GlcNAc(b1-2)Man(a1-3)]Man(b1-4)GlcNAc(b1-4)GlcNAc
# In short: (§1)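 Glycan array binding is given as a within-array Z-score, which can be read as non-binding when negative. The arrays, 3228 of them, came from the Consortium for Functional Glycomics database and were retained only where the protein sequence was available. Z-scores were averaged across arrays of the same protein sequence at different concentrations or buffers and across linkers.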
# [2] = target: Fuc(a1-2)Gal(b1-4)GlcNAc(b1-3)Gal(b1-4)GlcNAc(b1-3)Gal(b1-4)GlcNAc
# In short: as §1
# [3] = target: Fuc(a1-2)Gal(b1-4)GlcNAc6S
# In short: as §1
# [4] = target: Fuc(a1-2)Gal(b1-4)[Fuc(a1-3)]GlcNAc
# In short: as §1
# [5] = target: Fuc(a1-2)Gal(b1-4)[Fuc(a1-3)]GlcNAc(b1-2)Man(a1-3)[Fuc(a1-2)Gal(b1-4)[Fuc(a1-3)]GlcNAc(b1-2)Man(a1-6)]Man(b1-4)GlcNAc(b1-4)[Fuc(a1-6)]GlcNAc
# In short: as §1
# [6] = target: Fuc(a1-2)[Gal(a1-3)]Gal(b1-4)[Fuc(a1-3)]Glc
# In short: as §1
# [7] = target: Fuc(a1-2)[GalNAc(a1-3)]Gal(b1-3)GlcNAc(b1-2)Man(a1-3)[Fuc(a1-2)[GalNAc(a1-3)]Gal(b1-3)GlcNAc(b1-2)Man(a1-6)]Man(b1-4)GlcNAc(b1-4)[Fuc(a1-6)]GlcNAc
# In short: as §1
# [8] = target: Fuc(a1-2)[GalNAc(a1-3)]Gal(b1-3)GlcNAc(b1-3)GalNAc
# In short: as §1
# [9] = target: Fuc(a1-2)[GalNAc(a1-3)]Gal(b1-4)GlcNAc(b1-6)GalNAc
# In short: as §1
# [10] = target: Fuc(a1-3)[Gal(b1-4)]GlcNAc(b1-6)GalNAc
# In short: as §1
# Gal(a1-3)Gal(b1-4)Glc = target: Gal(a1-3)Gal(b1-4)Glc
# In short: as §1
# [11] = target: Gal(b1-3)GlcNAc(a1-3)Gal(b1-4)GlcNAc
# In short: as §1
# [12] = target: Gal(b1-3)GlcNAc(b1-3)Gal(b1-4)GlcNAc
# In short: as §1
# [13] = target: Gal(b1-3)GlcNAc(b1-3)Gal(b1-4)GlcNAc(b1-2)[Gal(b1-3)GlcNAc(b1-3)Gal(b1-4)GlcNAc(b1-6)]Man(a1-6)[Gal(b1-3)GlcNAc(b1-3)Gal(b1-4)GlcNAc(b1-2)Man(a1-3)]Man(b1-4)GlcNAc(b1-4)[Fuc(a1-6)]GlcNAc
# In short: as §1
# [14] = target: Gal(b1-3)[Fuc(a1-4)]GlcNAc
# In short: as §1
# [15] = target: Gal(b1-4)GlcNAc(b1-2)Man(a1-3)[GlcNAc(b1-4)][Gal(b1-4)GlcNAc(b1-2)Man(a1-6)]Man(b1-4)GlcNAc(b1-4)GlcNAc
# In short: as §1
# [16] = target: Gal(b1-4)GlcNAc(b1-2)Man(a1-3)[Man(a1-6)]Man(b1-4)GlcNAc(b1-4)GlcNAc
# In short: as §1
# [17] = target: Gal(b1-4)GlcNAc(b1-2)Man(a1-6)[Man(a1-3)]Man(b1-4)GlcNAc(b1-4)GlcNAc
# In short: as §1
# [18] = target: Gal(b1-4)GlcNAc(b1-3)Gal(b1-4)GlcNAc(b1-2)Man(a1-3)[Gal(b1-4)GlcNAc(b1-3)Gal(b1-4)GlcNAc(b1-2)Man(a1-6)]Man(b1-4)GlcNAc(b1-4)[Fuc(a1-6)]GlcNAc
# In short: as §1
# [19] = target: Gal(b1-4)GlcNAc(b1-3)[GlcNAc(b1-6)]Gal(b1-4)GlcNAc
# In short: as §1
# Gal3S(b1-3)GalNAc = target: Gal3S(b1-3)GalNAc
# In short: as §1
# Gal3S(b1-3)GlcNAc = target: Gal3S(b1-3)GlcNAc
# In short: as §1
# Gal3S(b1-4)Glc = target: Gal3S(b1-4)Glc
# In short: as §1
# Gal3S(b1-4)Glc6S = target: Gal3S(b1-4)Glc6S
# In short: as §1
# Gal3S(b1-4)GlcNAc = target: Gal3S(b1-4)GlcNAc
# In short: as §1
# [20] = target: Gal3S(b1-4)[Fuc(a1-3)]GlcNAc6S
# In short: as §1
# Gal3S4S(b1-4)GlcNAc = target: Gal3S4S(b1-4)GlcNAc
# In short: as §1
# Gal3S6S(b1-4)GlcNAc6S = target: Gal3S6S(b1-4)GlcNAc6S
# In short: as §1
# Gal6S(b1-3)GlcNAc6S = target: Gal6S(b1-3)GlcNAc6S
# In short: as §1
# Gal6S(b1-4)GlcNAc = target: Gal6S(b1-4)GlcNAc
# In short: as §1
# Gal6S(b1-4)GlcNAc6S = target: Gal6S(b1-4)GlcNAc6S
# In short: as §1
# GalNAc(b1-4)GlcNAc6S = target: GalNAc(b1-4)GlcNAc6S
# In short: as §1
# GlcA(b1-6)Gal = target: GlcA(b1-6)Gal
# In short: as §1
# [21] = target: GlcA3S(b1-3)Gal(b1-4)GlcNAc(b1-2)Man
# In short: as §1
# [22] = target: GlcA3S(b1-3)Gal(b1-4)GlcNAc(b1-3)Gal(b1-4)Glc
# In short: as §1
# [23] = target: GlcNAc(a1-4)Gal(b1-4)GlcNAc(b1-3)Gal(b1-4)Glc
# In short: as §1
# [24] = target: GlcNAc(b1-2)Man(a1-3)[GlcNAc(b1-2)Man(a1-6)]Man(b1-4)GlcNAc(b1-4)[Fuc(a1-6)]GlcNAc
# In short: as §1
# [25] = target: GlcNAc(b1-2)[GlcNAc(b1-4)]Man(a1-3)[GlcNAc(b1-4)][GlcNAc(b1-2)Man(a1-6)]Man(b1-4)GlcNAc(b1-4)GlcNAc
# In short: as §1
# [26] = target: Man(a1-2)Man(a1-3)[Man(a1-6)]Man(a1-6)[Man(a1-2)Man(a1-3)]Man(b1-4)GlcNAc(b1-4)GlcNAc
# In short: as §1
# [27] = target: Man(a1-3)[Man(a1-6)]Man(b1-4)GlcNAc(b1-4)GlcNAc
# In short: as §1
# [28] = target: Neu5Ac(a2-3)Gal(b1-3)GalNAc6S
# In short: as §1
# [29] = target: Neu5Ac(a2-3)Gal(b1-3)GlcNAc(b1-2)Man(a1-3)[GlcNAc(b1-4)][Neu5Ac(a2-3)Gal(b1-3)GlcNAc(b1-2)Man(a1-6)]Man(b1-4)GlcNAc(b1-4)GlcNAc
# In short: as §1
# [30] = target: Neu5Ac(a2-3)Gal(b1-4)GlcNAc(b1-2)Man
# In short: as §1
# [31] = target: Neu5Ac(a2-3)Gal(b1-4)GlcNAc(b1-2)[Neu5Ac(a2-3)Gal(b1-4)GlcNAc(b1-4)]Man(a1-3)[GlcNAc(b1-4)][Neu5Ac(a2-3)Gal(b1-4)GlcNAc(b1-4)Man(a1-6)]Man(b1-4)GlcNAc(b1-4)GlcNAc
# In short: as §1
# [32] = target: Neu5Ac(a2-3)Gal(b1-4)GlcNAc(b1-3)GalNAc
# In short: as §1
# [33] = target: Neu5Ac(a2-3)Gal(b1-4)[Fuc(a1-3)]GlcNAc(b1-3)GalNAc
# In short: as §1
# [34] = target: Neu5Ac(a2-3)[GalNAc(b1-4)]Gal(b1-4)GlcNAc(b1-3)GalNAc
# In short: as §1
# [35] = target: Neu5Ac(a2-6)Gal(b1-4)GlcNAc(b1-2)Man(a1-3)[Man(a1-6)]Man(b1-4)GlcNAc(b1-4)GlcNAc
# In short: as §1
# [36] = target: Neu5Ac(a2-6)GalNAc(b1-4)GlcNAc
# In short: as §1
# [37] = target: Neu5Ac(a2-8)Neu5Ac(a2-3)Gal(b1-3)GalNAc(b1-4)[Neu5Ac(a2-8)Neu5Ac(a2-3)]Gal(b1-4)Glc
# In short: as §1
# Neu5Gc(a2-6)GalNAc = target: Neu5Gc(a2-6)GalNAc
# In short: as §1
# [38] = target: Neu5Gc(a2-8)Neu5Gc(a2-6)Gal(b1-4)GlcNAc
# In short: as §1
# [39] = target: Neu5Gc(b2-6)Gal(b1-4)GlcNAc
# In short: as §1
binder,measurement,setting,value
B1,glycan array binding signal (z-score),[1],-0.014
same,glycan array binding signal (z-score),[2],-0.113
same,glycan array binding signal (z-score),[3],-0.085
same,glycan array binding signal (z-score),[4],-0.09
same,glycan array binding signal (z-score),[5],0.171
same,glycan array binding signal (z-score),[6],-0.097
same,glycan array binding signal (z-score),[7],-0.106
same,glycan array binding signal (z-score),[8],-0.035
same,glycan array binding signal (z-score),[9],-0.124
same,glycan array binding signal (z-score),[10],-0.126
same,glycan array binding signal (z-score),Gal(a1-3)Gal(b1-4)Glc,-0.07
same,glycan array binding signal (z-score),[11],-0.119
same,glycan array binding signal (z-score),[12],-0.093
same,glycan array binding signal (z-score),[13],0.115
same,glycan array binding signal (z-score),[14],-0.116
same,glycan array binding signal (z-score),[15],-0.06
same,glycan array binding signal (z-score),[16],-0.059
same,glycan array binding signal (z-score),[17],0.003
same,glycan array binding signal (z-score),[18],-0.015
same,glycan array binding signal (z-score),[19],-0.115
same,glycan array binding signal (z-score),Gal3S(b1-3)GalNAc,7.76
same,glycan array binding signal (z-score),Gal3S(b1-3)GlcNAc,0.192
same,glycan array binding signal (z-score),Gal3S(b1-4)Glc,0.7
same,glycan array binding signal (z-score),Gal3S(b1-4)Glc6S,0.468
same,glycan array binding signal (z-score),Gal3S(b1-4)GlcNAc,0.615
same,glycan array binding signal (z-score),[20],0.694
same,glycan array binding signal (z-score),Gal3S4S(b1-4)GlcNAc,-0.119
same,glycan array binding signal (z-score),Gal3S6S(b1-4)GlcNAc6S,0.071
same,glycan array binding signal (z-score),Gal6S(b1-3)GlcNAc6S,-0.113
same,glycan array binding signal (z-score),Gal6S(b1-4)GlcNAc,-0.086
same,glycan array binding signal (z-score),Gal6S(b1-4)GlcNAc6S,-0.14
same,glycan array binding signal (z-score),GalNAc(b1-4)GlcNAc6S,-0.023
same,glycan array binding signal (z-score),GlcA(b1-6)Gal,-0.064
same,glycan array binding signal (z-score),[21],19.6
same,glycan array binding signal (z-score),[22],12.1
same,glycan array binding signal (z-score),[23],-0.059
same,glycan array binding signal (z-score),[24],-0.07
same,glycan array binding signal (z-score),[25],-0.055
same,glycan array binding signal (z-score),[26],-0.093
same,glycan array binding signal (z-score),[27],-0.085
same,glycan array binding signal (z-score),[28],-0.117
same,glycan array binding signal (z-score),[29],-0.066
same,glycan array binding signal (z-score),[30],-0.03
same,glycan array binding signal (z-score),[31],-0.016
same,glycan array binding signal (z-score),[32],-0.092
same,glycan array binding signal (z-score),[33],0.246
same,glycan array binding signal (z-score),[34],-0.084
same,glycan array binding signal (z-score),[35],0.009
same,glycan array binding signal (z-score),[36],-0.112
same,glycan array binding signal (z-score),[37],-0.103
same,glycan array binding signal (z-score),Neu5Gc(a2-6)GalNAc,-0.145
same,glycan array binding signal (z-score),[38],-0.072
same,glycan array binding signal (z-score),[39],-0.027

# Source: the supplement of paper PMC8728848
